Bioassay records deposited in PubChem by National Center for Advancing Translational Sciences (NCATS).
Pf Dd2 growth: qHTS Primary assay for Inhibitors of Plasmodium falciparum Dd2 growth in vitro; Potency, µM (titrated, usually from 28.9 µM), without a hit: at the top dose activity, negative = inhibition, actives largely listed as inhibitors; 120,000 compounds, 4.3% hits; P. falciparum Dd2 growth, SYBR Green, 72 h; active means well fitted inhibition curve with a large enough effect;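 further: plate controls were DMSO vehicle for no effect and reference drug for full effect; nearly all actives have a fitted effect of over 65% in size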
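Readout: SYBR Green fluorescence, 485 nm excitation, 535 nm emission, after ~16 h lysis at 37C. Before that, Dd2-infected red cells (2.5% hematocrit) grew 72 h with compound, 29 uM top final concentration.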
* = called active by the depositor; i = inactive; [ ] = dose if it differs, or a comment. Only a selection was taken, and hits are over-represented in it overall. Potency means the concentration at half of the fitted maximal effect.

SMILES	Pf Dd2 growth
O=CN1CCC(Cn2cnc3cccnc32)CC1	22.2%[44.1 µM]
CNC(c1ccccc1)c1nc(-c2cccnn2)no1 (configuration not stated)	10.5%
COc1ccc(NC(=O)c2ccco2)cc1NC(=O)COc1ccc(Cl)cc1C	16.2%
COc1ccc(-c2ccnc3nc(C(C)C)nn23)cc1	-22.1%
CCOc1ccc(NC(=O)Cn2c(-c3cnccn3)nc(C)c(C)c2=O)cc1	i
COc1ccc(NC(=O)Cn2c(N(C)Cc3ccccc3)nc(C)cc2=O)cc1Cl	-4.1%
O=C(c1ccncn1)N1CC(F)(F)C[C@H]1c1nc(C2CC2)no1	-24.1%
Cc1nnnn1CCC(=O)N[C@H]1CN(S(C)(=O)=O)C[C@@H]1C(C)C	1.4%
Cc1c(C(=O)OC2CCCC2)[nH]c2c1C(=O)CC(c1ccc(Cl)cc1)C2 (configuration not stated)	-13.8%
CN(C)c1nccnc1OC1CCN(C(=O)CCc2ccccc2)C1 (configuration not stated)	-5.5%
O=C(CCn1ccc(=O)[nH]c1=O)N1CCN(Cc2ccccc2)CC(O)C1 (configuration not stated)	-16.5%
CN1CCC2(C1)CN(CC1CCOCC1)c1ccc(C(=O)NCCCO)cc12 (configuration not stated)	56.5%[44.1 µM]
O=C(O)C[C@@H]1CCN(C(=O)Nc2ccccc2)C[C@@H]1CCN1CCC(n2c(=O)[nH]c3ccccc32)CC1	9.9%
COc1ccc(C2C(C(=O)Nc3ccccc3)=C(C)Nc3c(C(=O)Nc4ccccc4)cnn32)cc1 (configuration not stated)	3.55µM*
CC(C)NC[C@H]1O[C@@H](CO)[C@@H](O)[C@H]1N1CCN(c2ccccn2)CC1	-8.1%
O=C(C1CCOCC1)N1CCC2(CC1)CC(N(Cc1ccc(F)cc1)C1CC1)CCO2 (configuration not stated)	0.2%
CCOc1cc(=O)n2c(c1C(=O)Nc1cccc(C(=O)OC)c1)CCCC2	45.6%
CC(C)NC(=O)NC[C@H]1OC[C@@H](NCc2cccs2)[C@@H]1O	4.6%[44.1 µM]
CCOC(=O)c1cc(-c2ccccc2)n(CC(=O)Nc2cc(Cl)c(OC)cc2OC)c1C	i
CCOCCCNc1nc2c(S(=O)(=O)c3ccc(CC)cc3)nnn2c2ccc(Cl)cc12	-9.3%
COc1cccc(C(=O)Nc2ccc3c(N4CCOCC4)ncnc3c2)c1	-17.3%
O=C(c1ccccn1)N1CCC2(CC1)CC(N(Cc1ccccc1)C1CC1)CCO2 (configuration not stated)	-6.1%
Cc1ncoc1C(=O)N1Cc2ccccc2OC2(CCN(C)CC2)C1	i
O=C(c1cc2ccc3cccnc3c2[nH]1)N1CCN(c2ccccc2)CC1	i
Cc1ccc(NC(=O)c2cc(-c3ccc[nH]3)n[nH]2)cc1	i
SMILES	Pf Dd2 growth
COc1ccccc1NC(=O)C1CCCN(c2nnc(C)c3c(C)n(-c4ccccc4)nc23)C1 (configuration not stated)	-5.1%
COc1ccc(CCNC(=O)C(=O)Nc2ccccc2F)cc1	i
COCCN1C(=O)CC[C@]2(C(=O)NCc3ccc(F)c(Cl)c3)CCCC[C@@H]12	-22.7%
CC1CCC2(CC1)OCC(C(=O)NCc1ccco1)N2C(=O)c1ccccc1F (configuration not stated)	4.3%
O=C(Cn1cccc1-c1nc(-c2ccc3c(c2)OCO3)no1)Nc1cc(F)cc(F)c1	5.01µM*
Cc1nc(C2CCCN(C(=O)C(C)(C)N)C2)cc(N2CCCC2)n1 (configuration not stated)	-17.6%
COc1ccccc1NC(=O)C1=C(C)Nc2c(C(=O)Nc3ccc(F)cc3)cnn2C1c1ccc(Cl)cc1 (configuration not stated)	8.91µM*
CCN(CCCNC(=O)c1cc(Nc2ccccc2OC)nc2ccccc12)c1cccc(C)c1	11.2µM*
O=C1NC(=NC2CCCC2)C2(CCCN(Cc3ccc(F)cc3)C2)N1c1cc(F)cc(F)c1 (configuration not stated)	7.94µM*
O=C1NCCCCCCN(Cc2ccncc2)[C@@H]2CN(C3CCC3)CC[C@H]12	13.3%
Clc1ccc(CSc2nc(NCCc3ccccc3)c3ccccc3n2)cc1	10µM*
O=C1NC(C(=O)NCC2CC2)Cn2cccc21 (configuration not stated)	65.0%
O=C(c1ccc(F)cc1)N1C[C@@H]2OCC(=O)N(Cc3ccccn3)[C@@H]2C1	20.0%[44.1 µM]
COc1ccc2cnn(CC(=O)NC3CCCc4c3[nH]c3ccccc43)c(=O)c2c1OC (configuration not stated)	i
COC(=O)c1ccccc1NC(=O)c1cc2c(-c3ccc(OC)c(OC)c3)nn(C)c2s1	13.6%
c1cc(-c2cc3c(ccn3Cc3ccncc3)c(N3CCOCC3)n2)cc(N2CCOCC2)c1	i
CN(C)C(=O)c1ccc(-c2cc(NC3CCCC3)nc3[nH]ccc23)o1	8.91µM*
Cc1noc(C)c1CC(=O)N1CCC(Cc2noc(-c3ccccc3)n2)C1 (configuration not stated)	-16.7%
CN(C1CCc2ccccc21)[S+](=O)([O-])c1cccc(C(F)(F)F)c1 (configuration not stated)	-14.1%
CCC(=O)N1CCN(c2nc3c(s2)CC(C(=O)NC2CCCCCC2)CC3)CC1 (configuration not stated)	-2.6%
Cc1ccn2c(C(=O)NCC3CCN(c4cnn(C)c(=O)c4)C3)nnc2n1 (configuration not stated)	2.1%
COc1cc(C(=O)NC2CCCN(c3ncccn3)C2)cc(OC)c1OC (configuration not stated)	-10.6%
O=C(NCc1cc2ccc(F)cc2[nH]c1=O)C1CC2(CCNCC2)CN1 (configuration not stated)	-5.7%
COc1ccc(S(=O)(=O)c2c(Nc3cccc(C)c3C)sc(C(=O)c3ccccc3)c2N)cc1	10µM*
Cc1ccc(C(=O)N2CCCN(S(C)(=O)=O)C(c3ccccc3)CC(=O)NCC2)cn1 (configuration not stated)	-9.0%
SMILES	Pf Dd2 growth
Cc1nc(-c2ccccc2)sc1-c1ccc(SCC(=O)NCc2ccc(Cl)cc2)nn1	11.4%
Cc1nnnn1CCCN1CCn2nc(CCC(=O)O)cc2C1	-4.3%
Cc1cnn(CC(=O)N2CCCCCCNC(=O)[C@@H]3CCCC[C@@H]32)c1	9.5%
COc1ccc(NC(=O)c2cc3c(N(C)Cc4ccccc4)nc(C)cn3n2)cc1OC	i
CC(=O)c1ccc(NC(=O)c2cc(S(=O)(=O)N3CCCCCC3)cn2C)cc1	7.6%
CCOC(=O)c1nc(Nc2ccccc2C)c2ccccc2n1	27.8%
COc1cccc2sc(=NC(=O)c3ccc(S(=O)(=O)N4CCCCC4)cc3)n(C)c12	0.8%
CCOC(=O)c1ccc(N2C(=O)c3n[nH]c(-c4cccs4)c3C2c2ccc(C)cc2)cc1 (configuration not stated)	48.7%
COc1ccc(C(=O)c2cnc3ccc(C)cc3c2S(=O)(=O)c2ccccc2)cc1	11.2µM*
O=C(NCc1nncn1C1CCCCC1)C1CNCCO1 (configuration not stated)	-9.2%
COc1ccccc1Nc1c2c(nc3ccc(NC(=O)c4cccc(F)c4)cc13)CCCC2	3.16µM*
O=[S+]([O-])(c1cccs1)N1CC(Oc2ccc3c(c2)OCO3)C1	-9.2%
O=C1NCCCCCN(C(=O)C2CC=CC2)[C@H]2CCC[C@@H]12	2.5%
CN(Cc1ccccc1)C(=O)C1(c2ccc(NC(=O)C3CC3)cc2)CCCCC1	4.47µM*
CN(Cc1ccc(F)cc1)Cc1cccn1C	-28.8%[44.1 µM]
Cc1ccc(-n2c(C)cc(C(=O)C(=O)Nc3ccccc3)c2C)c(C)c1	5.01µM*
O=C(Nc1ccc(F)c(Cl)c1)C1CCN(C(=O)c2ccc(F)cc2)CC1	8.8%
CC(C)c1ccccc1OCC(=O)c1ccc2c(c1)N(CC(=O)NCC1CC1)C(=O)CO2	i
COc1ccc(CCNC(=O)c2ccc3[nH]c(C)c(C)c3c2)cc1OC	i
